# Source: PubChem BioAssay (Tox21)
# A number with no mark means an inactive call. Inconclusive results are not listed. Entries that show only a call come without a potency. Activity calls are given as the source filed them. Unless noted, calls follow the shape of the dose curve; as a rule, active = well fitted curve in the direction sought with a large enough effect in the repeat runs; inconclusive = weak or mixed curves; inactive = no such curve, though single readings can be large; an effect the other way counts as inactive or inconclusive.
# Legend:
# [1] = qHTS assay for small molecule agonists of the p53 signaling pathway (AID 651631; calls by dose curve; also: nearly all actives have a fitted effect of over 15% in size)
# In short: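 Agonist mode screen using a stably integrated beta-lactamase gene under p53 response elements in HCT-116 cells. Compound exposure lasts 16 h at 37 °C; fluorescence intensity is measured following 2 h FRET substrate loading.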
# [2] = qHTS assay for small molecules that induce genotoxicity in human embryonic kidney cells expressing luciferase-tagged ATAD5 (AID 651632); also: nearly all actives have a fitted effect of over 15% in size
# In short: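 A rise in luciferase signal from ATAD5-tagged HEK293T cells marks genetic stress. Cells were exposed to compounds for 16 hr at 37C, 5% CO2, then luciferase was quantified after a 30 min room-temperature incubation with Amplite.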
# [3] = qHTS assay for small molecule agonists of the p53 signaling pathway - cell viability (AID 651633; calls by dose curve;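 also: p53RE-bla HCT reporter cells with a stable beta-lactamase p53 reporter; series mostly up to about 83 µM; nearly all actives have a fitted effect of over 30% in size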)
# In short: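 Viability counter-read: CellTiter-Glo luminescence (30 min, room temperature) in the same p53RE-bla plates. These plates had been exposed to compounds for 16 h at 37 C.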
# [4] = qHTS assay for small molecules that induce genotoxicity in human embryonic kidney cells expressing luciferase-tagged ATAD5 - cell viability (AID 651634; calls by dose curve; also: nearly all actives have a fitted effect of over 25% in size)
# In short: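 Cytotoxicity counter-readout: after 15.5 hr compound treatment at 37C, live-cell protease activity in ATAD5-luciferase HEK293T cells measured by CellTiter-Fluor fluorescence, 30 min development at 37C.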
# [5] = qHTS assay to test for compound auto fluorescence at 590 nm (red) in HepG2 cells (AID 720674)
# In short: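 Red autofluorescence (Ex/Em 540/590 nm, Rose Bengal sodium equivalents) was measured in HepG2 cells, 2,000 per well in MEM plus 10% FBS, plated overnight at 37 C. Readings were taken 1 hr after adding 23 nL compound or DMSO, at 37 C and 5% CO2.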
# [6] = qHTS assay to test for compound auto fluorescence at 535 nm (green) in HepG2 cells (AID 720675)
# [7] = qHTS assay to test for compound auto fluorescence at 460 nm (blue) in HEK293 cells (AID 720678)
# In short: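 Blue read-out at excitation 405 nm and emission 460 nm follows overnight compound exposure of HEK293 cells at 37C in 5% CO2. Activity is given as auto fluorescence equivalency to triamterene.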
# [8] = qHTS assay to test for compound auto fluorescence at 590 nm (red) in HEK293 cells (AID 720679)
# In short: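 Red channel, Ex/Em 540/590nm; signal expressed as equivalency to Rose Bengal sodium. HEK293, 2,000 cells/well, 10% dialyzed FBS; 23 nL compound pinned after 4-5 hr attachment; overnight 37C/5% CO2 before reading.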
# [9] = qHTS assay for small molecule disruptors of the mitochondrial membrane potential - cell viability (AID 720634; calls by dose curve;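 also: human HepG2 liver cancer cells; series mostly up to about 83 µM; nearly all actives have a fitted effect of over 20% in size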)
# In short: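 Cytotoxicity was quantified from ATP content by CellTiter-Glo luminescence in the same wells as the MMP dye read-out. HepG2 (2,000 cells/well) were plated overnight and exposed to compounds for 1 hr at 37 C.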
# [10] = qHTS assay for small molecule disruptors of the mitochondrial membrane potential (AID 720635); also: potency is read from the fitted curve at half-maximal effect
# In short: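 Mitochondrial membrane potential tracked with Mito-MPS dye, red aggregates (ex 540/em 590 nm) against green monomers (ex 490/em 535 nm). Compound treatment 1 hr at 37C, dye 30 min in HepG2.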
smiles,measurement,setting,value
O=C1OCCO1,outcome,[1],inactive
same,outcome,[2],inactive
same,outcome,[3],inactive
same,Potency,[4],inactive
same,outcome,[5],inactive
same,outcome,[6],inactive
same,outcome,[7],inactive
same,outcome,[8],inactive
C=C(C)[C@@H]1CC=C(C)CC1,outcome,[1],inactive
same,outcome,[2],inactive
same,outcome,[3],inactive
same,Potency,[4],inactive
same,outcome,[5],inactive
same,outcome,[6],inactive
same,outcome,[7],inactive
same,outcome,[8],inactive
CC1(C)[C@H]2CC[C@](C)(C2)[C@H]1O,outcome,[1],inactive
same,outcome,[2],inactive
same,outcome,[3],inactive
same,outcome,[9],inactive
same,outcome,[5],inactive
same,outcome,[6],inactive
same,outcome,[7],inactive
same,outcome,[8],inactive
O=C1CCCCO1,outcome,[1],inactive
same,outcome,[2],inactive
same,outcome,[3],inactive
same,Potency,[4],inactive
same,outcome,[5],inactive
same,outcome,[6],inactive
same,outcome,[7],inactive
same,outcome,[8],inactive
CCCCCc1cccc(=O)o1,outcome,[1],inactive
same,outcome,[2],inactive
same,outcome,[3],inactive
same,outcome,[9],inactive
same,Potency,[10],inactive
same,outcome,[5],inactive
same,outcome,[6],inactive
same,outcome,[7],inactive
same,outcome,[8],inactive
c1ccc2c(CC3=NCCN3)cccc2c1,outcome,[1],inactive
same,outcome,[2],inactive
same,outcome,[3],inactive
same,outcome,[9],inactive
same,Potency,[10],inactive
same,outcome,[5],inactive
same,outcome,[6],inactive
same,outcome,[7],inactive
same,outcome,[8],inactive
O=C(O)CCCCCC(=O)O,outcome,[1],inactive
same,outcome,[2],inactive
same,outcome,[3],inactive
same,outcome,[9],inactive
same,Potency,[10],inactive
same,outcome,[5],inactive
same,outcome,[6],inactive
same,outcome,[7],inactive
same,outcome,[8],inactive
CCCCCCCCCCCCCCC(=O)NC(CO)CCCCCCCCCCCCCC (stereo unspecified),outcome,[1],inactive
same,outcome,[2],inactive
same,outcome,[3],inactive
same,Potency,[4],inactive
same,outcome,[9],inactive
same,outcome,[5],inactive
same,outcome,[6],inactive
same,outcome,[7],inactive
same,outcome,[8],inactive
CC(C)(C)NC[C@H](O)COc1cccc2c1CCCC2=O,outcome,[1],inactive
same,outcome,[2],inactive
same,outcome,[3],inactive
same,outcome,[9],inactive
same,Potency,[10],inactive
same,"fluorescence, relative to Rose Bengal",[5],-0.105% [at 18.6 µM]
same,"fluorescence, % of fluorescein control",[6],0.0562% [at 18.6 µM]
same,"fluorescence, % of triamterene",[7],0.103% [at 18.6 µM]
same,"fluorescence, % of fluorescent control",[8],0.133% [at 18.6 µM]
CC1=C(C(=O)O)N2C(=O)[C@@H](NC(=O)[C@H](N)c3ccccc3)[C@H]2SC1,outcome,[1],inactive
same,outcome,[2],inactive
same,outcome,[3],inactive
same,Potency,[4],inactive
same,outcome,[9],inactive
same,outcome,[5],inactive
same,outcome,[6],inactive
same,outcome,[7],inactive
same,outcome,[8],inactive
COC(=O)CCCCC(=O)O,outcome,[1],inactive
same,outcome,[2],inactive
same,outcome,[3],inactive
same,Potency,[4],inactive
same,outcome,[9],inactive
same,outcome,[5],inactive
same,outcome,[6],inactive
same,outcome,[7],inactive
same,outcome,[8],inactive
CC(=O)C1C(=O)C=C(C)OC1=O (stereo unspecified),outcome,[1],inactive
same,outcome,[2],inactive
same,outcome,[3],inactive
same,Potency,[4],inactive
same,outcome,[9],inactive
same,outcome,[5],inactive
same,outcome,[6],inactive
same,outcome,[7],inactive
same,outcome,[8],inactive
CCC[C@@H]1C[C@@H](C(=O)N[C@@H]([C@H]2O[C@H](SC)[C@H](O)[C@@H](O)[C@H]2O)[C@@H](C)O)N(C)C1,outcome,[1],inactive
same,outcome,[2],inactive
same,outcome,[3],inactive
same,Potency,[4],inactive
same,outcome,[9],inactive
same,outcome,[5],inactive
same,outcome,[6],inactive
same,outcome,[7],inactive
same,outcome,[8],inactive
O=C(Cn1ccnc1[N+](=O)[O-])NCc1ccccc1,outcome,[1],inactive
same,outcome,[2],inactive
same,outcome,[3],inactive
same,outcome,[9],inactive
same,Potency,[10],inactive
same,outcome,[5],inactive
same,outcome,[6],inactive
same,outcome,[7],inactive
same,outcome,[8],inactive
CN1CCOC(c2ccccc2)c2ccccc2C1 (stereo unspecified),outcome,[1],inactive
same,outcome,[2],inactive
same,outcome,[3],inactive
same,Potency,[4],inactive
same,outcome,[9],inactive
same,"fluorescence, relative to Rose Bengal",[5],-0.228% [at 18.6 µM]
same,"fluorescence, % of fluorescein control",[6],0.0561% [at 18.6 µM]
same,"fluorescence, % of triamterene",[7],-0.11% [at 18.6 µM]
same,"fluorescence, % of fluorescent control",[8],0.0791% [at 18.6 µM]
O=C1c2ccccc2C(=O)c2cc(Cl)ccc21,activation,[1],-4.52% [at 8.3 µM]
same,activation,[2],2.88% [at 8.08 µM]
same,"activity change, negative = cytotoxicity",[3],-10.5% [at 8.08 µM]
same,"activity, negative = cytotoxicity",[4],10.7% [at 8.08 µM]
same,"activity change, negative = cytotoxicity",[9],3.06% [at 8.08 µM]
same,"fluorescence, relative to Rose Bengal",[5],-0.0283% [at 3.72 µM]
same,"fluorescence, % of fluorescein control",[6],-0.0348% [at 3.72 µM]
same,"fluorescence, % of triamterene",[7],-0.0543% [at 3.72 µM]
same,"fluorescence, % of fluorescent control",[8],-0.785% [at 3.72 µM]
OCC1(CO)COCOC1,outcome,[1],inactive
same,outcome,[2],inactive
same,outcome,[3],inactive
same,outcome,[9],inactive
same,outcome,[5],inactive
same,outcome,[6],inactive
same,outcome,[7],inactive
same,outcome,[8],inactive
O=C(O)CSCC(=O)NC1CCSC1=O (stereo unspecified),outcome,[1],inactive
same,outcome,[2],inactive
same,outcome,[3],inactive
same,outcome,[9],inactive
same,Potency,[10],inactive
same,outcome,[5],inactive
same,outcome,[6],inactive
same,outcome,[7],inactive
same,outcome,[8],inactive
CCC(=O)c1c(O)cc(O)cc1O,outcome,[1],inactive
same,outcome,[2],inactive
same,outcome,[3],inactive
same,Potency,[4],inactive
same,Potency,[10],11.9 µM (active)
same,outcome,[5],inactive
same,outcome,[6],inactive
same,outcome,[7],inactive
same,outcome,[8],inactive
CC(C)c1ccc(C=O)cc1,outcome,[1],inactive
same,outcome,[2],inactive
same,outcome,[3],inactive
same,outcome,[9],inactive
same,Potency,[10],inactive
same,outcome,[5],inactive
same,outcome,[6],inactive
same,outcome,[7],inactive
same,outcome,[8],inactive
C=CCSSCCC,outcome,[1],inactive
same,outcome,[2],inactive
same,outcome,[3],inactive
same,outcome,[9],inactive
same,Potency,[10],inactive
same,outcome,[5],inactive
same,outcome,[6],inactive
same,outcome,[7],inactive
same,outcome,[8],inactive
CCCC(CC)c1ccccc1 (stereo unspecified),outcome,[1],inactive
same,outcome,[2],inactive
same,outcome,[3],inactive
same,Potency,[4],inactive
same,outcome,[9],inactive
same,outcome,[5],inactive
same,outcome,[6],inactive
same,outcome,[7],inactive
same,outcome,[8],inactive
CC/C=C\CCOC(=O)c1ccccc1O,outcome,[1],inactive
same,outcome,[2],inactive
same,outcome,[3],inactive
same,outcome,[9],inactive
same,outcome,[5],inactive
same,outcome,[6],inactive
same,outcome,[7],inactive
same,outcome,[8],inactive
CC1(C)Cc2cccc(N)c2O1,outcome,[1],inactive
same,outcome,[2],inactive
same,outcome,[3],inactive
same,outcome,[9],inactive
same,Potency,[10],inactive
same,outcome,[5],inactive
same,outcome,[6],inactive
same,outcome,[7],inactive
same,outcome,[8],inactive
[O]=[Mo](=[O])=[O],outcome,[1],inactive
same,outcome,[2],inactive
same,outcome,[3],inactive
same,outcome,[9],inactive
same,Potency,[10],inactive
same,"fluorescence, relative to Rose Bengal",[5],-0.0279% [at 18.6 µM]
same,"fluorescence, % of fluorescein control",[6],0.0234% [at 18.6 µM]
same,"fluorescence, % of triamterene",[7],0.132% [at 18.6 µM]
same,"fluorescence, % of fluorescent control",[8],0.419% [at 18.6 µM]
CCC(C)C(=O)OCCc1ccccc1 (stereo unspecified),outcome,[1],inactive
same,outcome,[2],inactive
same,outcome,[3],inactive
same,outcome,[9],inactive
same,Potency,[10],inactive
same,outcome,[5],inactive
same,outcome,[6],inactive
same,outcome,[7],inactive
same,outcome,[8],inactive
CCCCOCCOC(=O)COc1ccc(Cl)cc1Cl,outcome,[1],inactive
same,outcome,[2],inactive
same,outcome,[3],inactive
same,Potency,[4],inactive
same,outcome,[9],inactive
same,outcome,[5],inactive
same,outcome,[6],inactive
same,outcome,[7],inactive
same,outcome,[8],inactive
NCc1ccc(S(N)(=O)=O)cc1,outcome,[1],inactive
same,outcome,[2],inactive
same,outcome,[3],inactive
same,outcome,[9],inactive
same,Potency,[10],inactive
same,"fluorescence, relative to Rose Bengal",[5],-0.36% [at 18.6 µM]
same,"fluorescence, % of fluorescein control",[6],-0.119% [at 18.6 µM]
same,"fluorescence, % of triamterene",[7],0.204% [at 18.6 µM]
same,"fluorescence, % of fluorescent control",[8],-0.0605% [at 18.6 µM]
